Reference: ChEMBL document CHEMBL4513154, “CO-ADD screening of Jain University (India) compounds”
Results with a measured potency or affinity are listed apart.

test system: Klebsiella pneumoniae; settings: Concentration 32 ug.mL-1; ASSAY_TEST Inhibition of Bacterial Growth; detection method Absorption (OD600); MEDIA CAMHB; plate type 384well; NBS; CORNING #3640; time 18 hr

| Structure (SMILES) | Inhibition [%] |
| --- | --- |
| Cn1c(-c2cscn2)nc2cc(Cl)ccc21 | 8.32 |
| CCc1ccc(-n2c(-c3sc(Nc4ccccc4)nc3N)nc3ccccc3c2=O)cc1 | -7.9 |
| Clc1cccc2[nH]c(-c3cscn3)nc12 | 5.98 |
| Cn1c(-c2cscn2)nc2c(Cl)cccc21 | -3.44 |
| N#Cc1ccccc1-c1ccc(Cn2c(-c3cscn3)nc3c(Cl)cccc32)cc1 | -3.22 |
| N#Cc1ccccc1-c1ccc(Cn2c(-c3cscn3)nc3ccccc32)cc1 | 13.6 |
| Nc1nc(Nc2ccc(Cl)cc2)sc1-c1nc2ccccc2c(=O)n1-c1ccccc1 | 6.62 |
| CCc1ccc(Nc2nc(N)c(-c3nc4ccccc4c(=O)n3-c3ccc(CC)cc3)s2)cc1 | 12.46 |
| Nc1nc(Nc2ccccc2)sc1-c1nc2ccccc2c(=O)n1-c1ccccc1 | 11.02 |
| CC(C)c1ccc(Cn2c(-c3cscn3)nc3c(Cl)cccc32)cc1 | 2.02 |
| Clc1cccc2c1nc(-c1cscn1)n2Cc1ccccc1 | 10.03 |
| N#Cc1ccccc1-c1ccc(Cn2c(-c3cscn3)nc3ccc(Cl)cc32)cc1 | 6.08 |
| CCc1ccc(Nc2nc(N)c(-c3nc4ccccc4c(=O)n3-c3ccccc3)s2)cc1 | 10.03 |
| N#Cc1ccccc1-c1ccc(Cn2c(-c3cscn3)nc3cc(Cl)ccc32)cc1 | 8 |
| CCc1ccc(Nc2nc(N)c(-c3nc4ccccc4c(=O)n3-c3ccc(Cl)cc3)s2)cc1 | 12.28 |
| N=C(Nc1ccccc1Cl)c1cscn1 | 17.83 |
| O=[N+]([O-])c1ccc(Cn2c(-c3cscn3)nc3ccccc32)cc1 | 13.21 |
| N=C(Nc1ccccc1)c1cscn1 | -2.19 |
| Nc1nc(Nc2ccccc2)sc1-c1nc2ccccc2c(=O)n1-c1ccc(Cl)cc1 | -25.33 |
| Clc1ccc2nc(-c3cscn3)n(Cc3ccccc3)c2c1 | 10.47 |
| N#Cc1ccc(Cn2c(-c3cscn3)nc3c(Cl)cccc32)cc1 | -10.25 |
| Clc1ccc2c(c1)nc(-c1cscn1)n2Cc1ccccc1 | 12.29 |
| Fc1cc(Cn2c(-c3cscn3)nc3c(Cl)cccc32)cc(C(F)(F)F)c1 | -0.75 |

test system: Candida albicans; settings: 32 ug/mL

| Structure (SMILES) | Inhibition [%] |
| --- | --- |
| Cn1c(-c2cscn2)nc2cc(Cl)ccc21 | 0.35 |
| CCc1ccc(-n2c(-c3sc(Nc4ccccc4)nc3N)nc3ccccc3c2=O)cc1 | 0.25 |
| Clc1cccc2[nH]c(-c3cscn3)nc12 | 15 |
| Cn1c(-c2cscn2)nc2c(Cl)cccc21 | 4.84 |
| N#Cc1ccccc1-c1ccc(Cn2c(-c3cscn3)nc3c(Cl)cccc32)cc1 | 5.26 |
| N#Cc1ccccc1-c1ccc(Cn2c(-c3cscn3)nc3ccccc32)cc1 | 1.96 |
| Nc1nc(Nc2ccc(Cl)cc2)sc1-c1nc2ccccc2c(=O)n1-c1ccccc1 | 3.78 |
| CCc1ccc(Nc2nc(N)c(-c3nc4ccccc4c(=O)n3-c3ccc(CC)cc3)s2)cc1 | 3.1 |
| Nc1nc(Nc2ccccc2)sc1-c1nc2ccccc2c(=O)n1-c1ccccc1 | 6.03 |
| CC(C)c1ccc(Cn2c(-c3cscn3)nc3c(Cl)cccc32)cc1 | 2.25 |
| Clc1cccc2c1nc(-c1cscn1)n2Cc1ccccc1 | 5.46 |
| N#Cc1ccccc1-c1ccc(Cn2c(-c3cscn3)nc3ccc(Cl)cc32)cc1 | 1.5 |
| CCc1ccc(Nc2nc(N)c(-c3nc4ccccc4c(=O)n3-c3ccccc3)s2)cc1 | 6 |
| N#Cc1ccccc1-c1ccc(Cn2c(-c3cscn3)nc3cc(Cl)ccc32)cc1 | -1.51 |
| CCc1ccc(Nc2nc(N)c(-c3nc4ccccc4c(=O)n3-c3ccc(Cl)cc3)s2)cc1 | 0.52 |
| N=C(Nc1ccccc1Cl)c1cscn1 | 2.14 |
| O=[N+]([O-])c1ccc(Cn2c(-c3cscn3)nc3ccccc32)cc1 | 3.4 |
| N=C(Nc1ccccc1)c1cscn1 | 6.13 |
| Nc1nc(Nc2ccccc2)sc1-c1nc2ccccc2c(=O)n1-c1ccc(Cl)cc1 | 3.54 |
| Clc1ccc2nc(-c3cscn3)n(Cc3ccccc3)c2c1 | 0.38 |
| N#Cc1ccc(Cn2c(-c3cscn3)nc3c(Cl)cccc32)cc1 | 4.47 |
| Clc1ccc2c(c1)nc(-c1cscn1)n2Cc1ccccc1 | 1.89 |
| Fc1cc(Cn2c(-c3cscn3)nc3c(Cl)cccc32)cc(C(F)(F)F)c1 | 3.24 |

test system: Cryptococcus neoformans; settings: Concentration 32 ug.mL-1; ASSAY_TEST Inhibition of Fungal Growth; detection method Resazurin; Absorption (OD600-OD570); plate type 384well; NBS; CORNING #3640

| Structure (SMILES) | Inhibition [%] |
| --- | --- |
| Cn1c(-c2cscn2)nc2cc(Cl)ccc21 | -39.47 |
| CCc1ccc(-n2c(-c3sc(Nc4ccccc4)nc3N)nc3ccccc3c2=O)cc1 | -54.61 |
| Clc1cccc2[nH]c(-c3cscn3)nc12 | -19.67 |
| Cn1c(-c2cscn2)nc2c(Cl)cccc21 | -43.05 |
| N#Cc1ccccc1-c1ccc(Cn2c(-c3cscn3)nc3c(Cl)cccc32)cc1 | -8.16 |
| N#Cc1ccccc1-c1ccc(Cn2c(-c3cscn3)nc3ccccc32)cc1 | -25.26 |
| Nc1nc(Nc2ccc(Cl)cc2)sc1-c1nc2ccccc2c(=O)n1-c1ccccc1 | -54.18 |
| CCc1ccc(Nc2nc(N)c(-c3nc4ccccc4c(=O)n3-c3ccc(CC)cc3)s2)cc1 | -48.5 |
| Nc1nc(Nc2ccccc2)sc1-c1nc2ccccc2c(=O)n1-c1ccccc1 | -28.85 |
| CC(C)c1ccc(Cn2c(-c3cscn3)nc3c(Cl)cccc32)cc1 | -5.86 |
| Clc1cccc2c1nc(-c1cscn1)n2Cc1ccccc1 | -32.31 |
| N#Cc1ccccc1-c1ccc(Cn2c(-c3cscn3)nc3ccc(Cl)cc32)cc1 | -28.09 |
| CCc1ccc(Nc2nc(N)c(-c3nc4ccccc4c(=O)n3-c3ccccc3)s2)cc1 | -53.41 |
| N#Cc1ccccc1-c1ccc(Cn2c(-c3cscn3)nc3cc(Cl)ccc32)cc1 | -36.18 |
| CCc1ccc(Nc2nc(N)c(-c3nc4ccccc4c(=O)n3-c3ccc(Cl)cc3)s2)cc1 | -34.77 |
| N=C(Nc1ccccc1Cl)c1cscn1 | -8.23 |
| O=[N+]([O-])c1ccc(Cn2c(-c3cscn3)nc3ccccc32)cc1 | -41.75 |
| N=C(Nc1ccccc1)c1cscn1 | 4.1 |
| Nc1nc(Nc2ccccc2)sc1-c1nc2ccccc2c(=O)n1-c1ccc(Cl)cc1 | -43.66 |
| Clc1ccc2nc(-c3cscn3)n(Cc3ccccc3)c2c1 | -41.97 |
| N#Cc1ccc(Cn2c(-c3cscn3)nc3c(Cl)cccc32)cc1 | -42.41 |
| Clc1ccc2c(c1)nc(-c1cscn1)n2Cc1ccccc1 | -24.56 |
| Fc1cc(Cn2c(-c3cscn3)nc3c(Cl)cccc32)cc(C(F)(F)F)c1 | -8.45 |
